Screening results: PubChem BioAssay, Center for Chemical Genomics, University of Michigan
The list is not random: actives were taken first. Their share in the collection is about 0.93%.
CDC25B CDK2 inh: primary biochemical HTRF screen for blockers of M-phase inducer phosphatase 2 binding to CDK2/cyclin A; P30305+P24941; AID 1259370, 2018; z-score (no concentration beside the values); HTRF CDC25B-CDK2/CyclinA binding, anti-His/anti-Flag; hits give high values; actives 0.72% (n = 94,000); in the data active = z-score above about 3.2
HIV TAR-Tat: TAR RNA-Tat peptide displacers, HIV-1, primary screen, biochemical, FRET, FAM/TAMRA-labeled Tat; HIV-1 TAR RNA, Tat peptide displacement FRET; hits give high values; z-score (no concentration beside the values); actives 0.6% (n = 100,000); active = z-score of 3 or more in at least 2 runs
A number is an active result.

What do the screens show for `CCOc1ccc(Cl)cc1C1SC(NC(C)=O)=NN1C(C)=O` (stereo unspecified)?
CDC25B CDK2 inh: inactive; HIV TAR-Tat: inactive

How did CC(=O)Nc1ccccc1SCc1cc(=O)n2nc(C3CCCCC3)sc2n1 do in these assays?
HIV TAR-Tat: inactive

Results for CN(CCNC(=O)c1noc2c1CSc1ccccc1-2)C1CCCCC1 ?
CDC25B CDK2 inh: inactive; HIV TAR-Tat: inactive

How did O=C(CSc1nnc2scc(-c3ccc(Cl)cc3)n12)N1CCOCC1 do in these assays?
CDC25B CDK2 inh: inactive; HIV TAR-Tat: inactive

How did COc1cccc(C2CC(=O)N3CN(Cc4ccco4)CSC3=C2C#N)c1OC (stereo unspecified) do in these assays?
CDC25B CDK2 inh: 3.37; HIV TAR-Tat: inactive

How did CC1CCCCN1C(=O)CSc1nc(-c2ccco2)nc2cc(=O)[nH]n12 (stereo unspecified) do in these assays?
HIV TAR-Tat: inactive

What do the screens show for `CCN(CC)C(=O)CSc1nc2nc(C)cc(C)c2c(=O)[nH]1`?
CDC25B CDK2 inh: inactive

How did CCc1noc2nc(C)nc(N3CCCC(C(=O)NC4CC4)C3)c12 (stereo unspecified) do in these assays?
HIV TAR-Tat: inactive

What do the screens show for `Cc1ccnc(N2C(=O)c3ccccc3C2Nc2ccccc2)c1` (stereo unspecified)?
CDC25B CDK2 inh: inactive; HIV TAR-Tat: inactive

What do the screens show for `Cc1ccc(Cn2c(/C=C/c3ccco3)nc3ccccc32)cc1`?
CDC25B CDK2 inh: 3.6; HIV TAR-Tat: inactive

Results for CCC[B-]1(CCC)OC(Nc2ccc3ccccc3c2)=Nc2scc[n+]21 ?
CDC25B CDK2 inh: 4.23

Results for CCN1CCN(c2cc(NCc3ccco3)c3c4c(onc24)-c2ccccc2C3=O)CC1 ?
CDC25B CDK2 inh: inactive; HIV TAR-Tat: inactive

How did Cc1cc(O)c2c(c1)C(=O)c1cc(O)cc(O)c1C2=O do in these assays?
CDC25B CDK2 inh: inactive; HIV TAR-Tat: inactive

How did CC(C)Nc1cc(N2CCOCC2)c2noc3c2c1C(=O)c1ccccc1-3 do in these assays?
CDC25B CDK2 inh: inactive; HIV TAR-Tat: 6.2

Results for Cc1ccccc1NS(=O)(=O)c1c(C)nc2scc(C)n2c1=O ?
CDC25B CDK2 inh: inactive; HIV TAR-Tat: inactive

Results for Fc1ccccc1N1CCN(Cc2nnc(-c3ccccc3)o2)CC1 ?
CDC25B CDK2 inh: inactive; HIV TAR-Tat: inactive

What do the screens show for `CCSc1nn2c(=O)cc(COc3cc(C)ccc3C)nc2s1`?
CDC25B CDK2 inh: inactive; HIV TAR-Tat: 7.7

How did Cc1cc2c(cc1S(=O)(=O)NCc1cccnc1)OCCN2C do in these assays?
HIV TAR-Tat: inactive

Results for C[Si](C)(C)OC(=O)/C=C\C(=O)O[Si](C)(C)C ?
CDC25B CDK2 inh: 6.07

What do the screens show for `COC(=O)c1sccc1NC(=O)Nc1ccc2nc3n(c(=O)c2c1)CCCC3`?
HIV TAR-Tat: inactive

Results for Cc1noc(/C=C/N(C)C)c1S(=O)(=O)Nc1cccc(Cl)c1 ?
HIV TAR-Tat: inactive

What do the screens show for `O=C(CSc1nc2ccccc2c(=O)[nH]1)N1CCc2ccccc21`?
HIV TAR-Tat: 14.4

Results for CCCCC(=O)N1CCC(C(=O)NCCc2csc(C)n2)CC1 ?
HIV TAR-Tat: inactive

What do the screens show for `Oc1ccc2ccccc2c1C1Nc2cccc3cccc(c23)N1`?
CDC25B CDK2 inh: inactive; HIV TAR-Tat: 14.8

How did CCOC(=O)C1=C(N)Oc2ccc3ccccc3c2C1c1ccncc1 (stereo unspecified) do in these assays?
CDC25B CDK2 inh: inactive

What do the screens show for `CC1(C)CC(C(N)=O)C(C)(C)N1` (stereo unspecified)?
CDC25B CDK2 inh: inactive

Results for CCOC(=O)c1c(NC(=O)C2=CC(c3ccc(F)cc3)=NS(=O)(=O)N2C)sc(C)c1C ?
CDC25B CDK2 inh: inactive; HIV TAR-Tat: inactive

How did CCOC(=O)c1sc(=S)n(-c2ccc(C)cc2)c1N do in these assays?
HIV TAR-Tat: inactive

How did Cc1[nH]c(C#N)c(C)c1C1C(C#N)=C(N)OC2=C1C(=O)CC(C)(C)C2 (stereo unspecified) do in these assays?
CDC25B CDK2 inh: inactive

What do the screens show for `Cc1cc(C)nc(SCCC(=O)O)n1`?
CDC25B CDK2 inh: inactive; HIV TAR-Tat: inactive

What do the screens show for `CCOC(=O)CSc1nnc(NCC(=O)OC)c(=O)[nH]1`?
CDC25B CDK2 inh: 4.18

How did O=C(C1CCN(c2ccc(Cl)cc2)C1=O)N1CCN(c2ccc(F)cc2)CC1 (stereo unspecified) do in these assays?
HIV TAR-Tat: inactive

How did CC(=O)Oc1ccccc1/C(=C/C=C(c1ccccc1)c1ccccc1)N1CCOCC1 do in these assays?
CDC25B CDK2 inh: inactive

What do the screens show for `CCC(C(=O)Nc1c(F)cc(F)cc1Br)n1c2ccccc2c2nc(=O)cc(C)n21` (stereo unspecified)?
CDC25B CDK2 inh: inactive; HIV TAR-Tat: inactive

What do the screens show for `COC(=O)C1=C(OC(=O)CN2C(=O)CCC2=O)c2ccccc2S(=O)(=O)N1C(C)C`?
CDC25B CDK2 inh: 6.3; HIV TAR-Tat: inactive

What do the screens show for `COc1ccc(Br)cc1C1C(C#N)=C(N)Oc2cc(O)ccc21` (stereo unspecified)?
CDC25B CDK2 inh: inactive; HIV TAR-Tat: inactive

Results for Cc1c(C(=O)Cn2ccnc2)sc2ccc(Cl)cc12 ?
CDC25B CDK2 inh: 13.6

What do the screens show for `Cc1ccc2c(ccc(/C=C3\Sc4ccccc4N3C)[n+]2C)c1`?
CDC25B CDK2 inh: inactive; HIV TAR-Tat: inactive

Results for CNC(=O)N1c2ccccc2NC2=C(C(=O)CC(C)(C)C2)C1c1ccc(C)cc1 (stereo unspecified) ?
HIV TAR-Tat: inactive

How did COc1ccc(C2OC(c3cc(C4CC4)nc4ccccc34)=NN2C(C)=O)c(OC)c1 (stereo unspecified) do in these assays?
HIV TAR-Tat: 9.2

How did CC(C)NC(=O)c1sc(=S)n2c1[nH]c(=O)c1ccc(C(=O)NCCCN3CCCC3=O)cc12 do in these assays?
HIV TAR-Tat: 8.54

Results for CC1CC(C)CN(CCCNC(=O)C2CCN(C(=O)c3cc4sccc4n3C)CC2)C1 (stereo unspecified) ?
CDC25B CDK2 inh: inactive; HIV TAR-Tat: inactive

What do the screens show for `O=C(COCc1cc(-c2cccs2)on1)Nc1ccccc1Br`?
HIV TAR-Tat: 10.3

How did Cc1cc(C)c(S(=O)(=O)Nc2ccc(O)cc2)c(C)c1 do in these assays?
CDC25B CDK2 inh: inactive; HIV TAR-Tat: inactive

Results for O=C1CC(=O)Nc2cc(S(=O)(=O)Nc3ccc(F)cc3)ccc2N1 ?
CDC25B CDK2 inh: inactive; HIV TAR-Tat: inactive

Results for O=C(O)C1=CC(=C(c2ccc(O)c(C(=O)O)c2)c2ccc(O)c(C(=O)O)c2)C=CC1=O ?
CDC25B CDK2 inh: 11.3

How did Cc1cc(NC(=O)CS(=O)(=O)c2ccc3c(c2)S(=O)(=O)N=CN3)ccc1Br do in these assays?
HIV TAR-Tat: inactive

Results for CCOC(=O)c1c(C)oc2ncnc(NC3CCCc4ccccc43)c12 (stereo unspecified) ?
HIV TAR-Tat: inactive

Results for Cn1ncc2c(Nc3cccc(Cl)c3)nc(NCCCN3CCOCC3)nc21 ?
HIV TAR-Tat: inactive

Results for Cc1nc(-c2ccccc2)sc1C(=O)N/N=C/c1cc2ccccc2o1 ?
CDC25B CDK2 inh: inactive

Results for O=C(NCCc1ccco1)c1cc2cc3ccc(Cl)cc3nc2o1 ?
HIV TAR-Tat: inactive

Results for CCOc1ccccc1CN(CCc1ccc2c(c1)OCO2)Cc1cccnc1 ?
CDC25B CDK2 inh: inactive

Results for Cc1ccc(-c2nc(SCc3cc(=O)c4cccc(Cl)c4[nH]3)n[nH]2)cc1 ?
HIV TAR-Tat: inactive
